Experimental data published in paper PMC4336329 (PLoS ONE, 2015).
Screen size: about 310,000 compounds; about 14,000 (4.5%) showed an effect of 50% or more. Effects have a minus sign here. What follows is part of a selection rich in strong results, with near analogues and random picks from the rest.

molecular target: human ether-à-go-go-related gene (hERG) potassium channel (human, UniProt Q12809); assay: primary screen, population patch clamp on CHO cells stably expressing hERG; higher = less effect of the substance
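Further: peak tail current of the secondary pulse compared with the same well before compound.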

Chain of human ether-à-go-go-related gene (hERG) potassium channel (Q12809 whole entry, looked up): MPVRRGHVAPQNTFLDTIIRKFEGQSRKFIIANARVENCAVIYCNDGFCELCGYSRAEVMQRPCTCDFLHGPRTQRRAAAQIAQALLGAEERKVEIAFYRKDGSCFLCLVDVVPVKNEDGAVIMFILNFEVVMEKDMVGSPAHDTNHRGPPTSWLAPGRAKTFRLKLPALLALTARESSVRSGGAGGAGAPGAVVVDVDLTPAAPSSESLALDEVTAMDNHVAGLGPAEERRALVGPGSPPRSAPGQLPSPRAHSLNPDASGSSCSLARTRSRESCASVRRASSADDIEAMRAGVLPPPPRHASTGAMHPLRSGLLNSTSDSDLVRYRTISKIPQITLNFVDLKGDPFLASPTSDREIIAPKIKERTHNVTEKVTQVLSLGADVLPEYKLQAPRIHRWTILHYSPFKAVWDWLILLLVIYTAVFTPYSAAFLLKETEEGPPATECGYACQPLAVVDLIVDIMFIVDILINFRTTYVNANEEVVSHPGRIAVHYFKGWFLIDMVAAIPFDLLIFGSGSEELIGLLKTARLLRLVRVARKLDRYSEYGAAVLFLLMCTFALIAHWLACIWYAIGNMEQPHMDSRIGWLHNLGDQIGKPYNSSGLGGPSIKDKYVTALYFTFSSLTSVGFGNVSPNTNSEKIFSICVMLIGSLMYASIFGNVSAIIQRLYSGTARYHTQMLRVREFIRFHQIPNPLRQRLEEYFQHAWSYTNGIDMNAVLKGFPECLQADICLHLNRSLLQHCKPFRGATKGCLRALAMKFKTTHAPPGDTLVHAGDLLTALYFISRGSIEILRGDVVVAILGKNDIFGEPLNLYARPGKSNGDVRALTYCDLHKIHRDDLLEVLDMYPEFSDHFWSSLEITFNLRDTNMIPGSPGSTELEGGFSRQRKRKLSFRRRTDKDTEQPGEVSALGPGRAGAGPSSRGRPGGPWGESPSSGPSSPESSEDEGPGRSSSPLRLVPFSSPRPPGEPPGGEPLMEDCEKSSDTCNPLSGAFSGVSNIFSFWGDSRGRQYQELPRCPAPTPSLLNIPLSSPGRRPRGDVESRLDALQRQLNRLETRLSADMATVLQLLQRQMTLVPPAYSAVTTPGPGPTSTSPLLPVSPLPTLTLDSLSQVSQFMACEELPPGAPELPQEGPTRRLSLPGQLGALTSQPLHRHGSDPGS

Row | SMILES | hERG current change (%, negative = inhibition) at 10uM [%]
1 | CCN(CC)C(=O)C1CCCN(Cc2ccc(N(C)C)cc2)C1 (stereo not drawn) | -12.5
2 | c1ccc2nc3c(nc2c1)OCC1CCCCN31 (stereo not drawn) | -14.2
3 | Cc1ccc(CCN2CC(C(=O)N3CCN(c4ccc(F)cc4)CC3)CC2=O)cc1 (stereo not drawn) | -57.4
4 | Cc1oc2cc3oc(=O)c(CCC(=O)NCCCn4ccnc4)c(C)c3cc2c1C | -41.7
5 | COc1ccc(NS(=O)(=O)c2ccc(OCC(=O)N3CCOCC3)cc2)cc1Cl | 8.46
6 | CC(/C=C/c1cccc([N+](=O)[O-])c1)=N/NC(=O)c1cccnc1 | -22.7
7 | N#CCc1nn(-c2ccccc2)c(N)c1C#N | 5.46
8 | O=C(Nc1ccccc1C(=O)N1CCCC1)c1cccc(S(=O)(=O)N2CCCCCC2)c1 | -39.3
9 | CC(C)n1cc(CN2CCC(n3nccc3NC(=O)CCCc3ccccc3)CC2)cn1 | -26
10 | CC1CN(C(=O)C(C)OC(=O)c2ccc3ncsc3c2)CC(C)O1 (stereo not drawn) | 20.1
11 | CN1C(=O)c2cccc(NC(=O)CCc3ccccc3)c2C1=O | -19.6
12 | COc1ccc2nc(N(Cc3ccccc3)C(=O)CCNC(C)=O)sc2c1 | -8.54
13 | CCOC(=O)N1CCN(S(=O)(=O)N2CCCC(C(=O)NCCCN3CCCCC3)C2)CC1 (stereo not drawn) | 10
14 | Cc1ccc(SCc2ccc(C(=O)N3CCCC3)cc2)cc1 | -30.1
15 | CCOC(=O)C1CCCN(Cc2cn[nH]c2-c2ccc(F)cc2F)C1 (stereo not drawn) | -2.03
16 | O=C(CSc1nnc(-c2ccco2)n1Cc1ccccc1)NC(=O)NCc1ccco1 | -74.7
17 | Cc1nnsc1C(=O)NNS(=O)(=O)c1ccccc1 | 8.81
18 | Cc1ccc(NC(=O)C(c2ccccc2)N2CCN(C(=O)c3ccco3)CC2)cc1 (stereo not drawn) | -72.9
19 | COc1nc(OC)nc(N2CCC(C(=O)NCc3cccs3)CC2)n1 | -45

Row | SMILES | hERG current change (%, negative = inhibition) at 10uM [%]
20 | CCc1ccc2[nH]c(=O)c(C(c3nnnn3CC3CCCO3)N3CCCc4ccccc43)cc2c1 (stereo not drawn) | 19.8
21 | CCc1ccc2c(CN3CCN(Cc4ccccc4)CC3)cc(=O)oc2c1 | -79.7
22 | CN(C)S(=O)(=O)c1ccc(N2CCCC2)c(C(=O)NC2CCC(O)CC2)c1 (stereo not drawn) | 13.2
23 | COC(=O)c1ccc(OCCN2CCCCCC2)cc1.O=C(O)C(=O)O | -1.51
24 | Cc1cc(C)c(C(=O)N2CCCC(N3CCN(c4cccc(C(F)(F)F)c4)CC3)C2)o1 (stereo not drawn) | -52.1
25 | CC(C)CCNC(=O)c1ccc2c(Cl)c3c(nc2c1)CCC3 | 21.4
26 | O=C(c1ccncc1)N1CCN(S(=O)(=O)c2ccc(F)cc2)CC1 | 15.2
27 | CCC(C)c1ccc(NC(=O)CC(C)=O)cc1 (stereo not drawn) | 4.93
28 | CS(=O)(=O)NCCCNc1ccc(C(F)(F)F)cc1[N+](=O)[O-] | -35.1
29 | CCN(CC)CCCNc1nc(-c2ccccc2)nc2ccccc12.Cl | -61.4
30 | CCOC(=O)N1CCC(N2CCN(S(=O)(=O)c3ccc(C)cc3)CC2)CC1.O=C(O)C(=O)O | -19.1
31 | COc1cnn(-c2cc(Oc3ccc(C)cc3)ncn2)c(=O)c1Cl | 2.74
32 | Cc1ccc(-c2nn(-c3ccccc3)cc2CNCc2ccccc2)cc1.Cl | 7.42
33 | CCOc1ccc(CC2CC(=O)NC2=O)cc1 (stereo not drawn) | 12.5
34 | O=C(OCc1cncs1)c1ccccc1Cl | 6.6
35 | C(=N\Nc1nc(-c2ccccc2)cs1)/c1cccs1 | 18.5
36 | COc1ccc(CC(=O)Nc2ccc(F)c(Cl)c2)cc1S(=O)(=O)N1CCOCC1 | -46.1
37 | Cc1ccc(-n2nnnc2SC(C)C(=O)Nc2ccc(Cl)cn2)cc1 (stereo not drawn) | -22.1
38 | C/C(N)=C(/C#N)C(=O)COC(=O)c1ccccc1O | -0.192

Row | SMILES | hERG current change (%, negative = inhibition) at 10uM [%]
39 | O=C(CS(=O)(=O)c1ccccc1)Nc1nc(-c2ccccc2)cs1 | -51.9
40 | COc1ccc(-c2cc3ccccc3n2CC(O)Cn2nc(C)cc2C)cc1 (stereo not drawn) | 4.62
41 | Cc1ccccc1SCC(=O)N1CCN(c2ccc(C(F)(F)F)cn2)CC1 | -38
42 | Cc1ccccc1NC(=O)COc1coc(CN2CCN(c3ccccc3)CC2)cc1=O | -21.1
43 | COc1cc(NC(=O)c2cc([N+](=O)[O-])ccc2NC(=O)CNC2CCCCC2C)cc(OC)c1 (stereo not drawn) | 20.3
44 | OCCN(Cc1ccccc1)Cc1ccc(F)c(F)c1 | -14.9
45 | CCNC(=O)c1ccccc1NC(=O)c1cccc(S(=O)(=O)N2CCC(C)CC2)c1 | -55.4
46 | Cc1ccccc1C(=O)NCCc1nnc(SCC(=O)Nc2nc(-c3ccccc3)cs2)n1C | 7.36
47 | Cc1c(NC(=O)CSc2nnc3c4ccccc4n(CCc4ccccc4)c3n2)c(=O)n(-c2ccccc2)n1C | -27.2
48 | COCCn1c(=N)c(C(=O)NCCc2ccc(OC)cc2)cc2c(=O)n3cccc(C)c3nc21 | -84.8
49 | O=C(COc1ccccc1)NC1CCSC1=O (stereo not drawn) | -72.9
50 | O=C(C1CCCN1C(=O)c1cccs1)N1CCN(Cc2ccc3c(c2)OCO3)CC1 (stereo not drawn) | -6.29
51 | Cc1nc2ccccc2c(=O)[nH]1 | 3.94
52 | Cn1c(SCC(=O)Nc2cccc(F)c2)nnc1-c1cccnc1 | -33.1
53 | CCOc1ccc(C2C3=C(CC(C)(C)CC3=O)N(CC(=O)O)C3=C2C(=O)CC(C)(C)C3)cc1OCC | 5.47
54 | CC(C)Cn1c(N)c(C(=O)COC(=O)c2cccc(Cl)c2)c(=O)n(C)c1=O | -6.08
55 | Cc1ccc2[nH]c(=O)c(CN(CCO)C(=O)N(C)C)cc2c1 | 5.5
56 | CCCCC(CC)C(=O)Nc1ccc(Nc2ccccc2)cc1 (stereo not drawn) | -12.8
57 | COCC(=O)Nc1nc2n(n1)C(c1ccccc1)CC(c1ccc(OC)cc1)N2 (stereo not drawn) | -3.73
